Active and inactive are the calls of the source. How the source made its calls: active means hit-call score of the fitted dose curve at least 0.9, where 1 is the maximum; inactive means score below 0.9.
Assays:
[1] = ATG_DR4_LXR_CIS: Attagene CIS-FACTORIAL HepG2 Assay for human Liver X Receptor (LXR), DR4 submotif (AID 2282929); details: HepG2 Attagene DR4 cis-reporter, mRNA transcription; AC50: actives raise or lower the signal unless noted; outcome: actives raise or lower the signal unless noted
Summary of the method: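 Transiently transfected HepG2 liver cells; cis-regulated reporters; 24 h dosing. RT-PCR plus CE read-out of reporter mRNA. DMSO baseline, bidirectional curve fitting.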

[2] = target: Aryl hydrocarbon receptor (Homo sapiens) (UniProt P35869); test: ATG_Ahr_CIS: Attagene CIS-FACTORIAL HepG2 Assay for human Aryl Hydrocarbon Receptor (Ahr) (AID 2282930); details: HepG2 AhR cis-factorial reporter transcription; actives raise or lower the signal
Sequence of Aryl hydrocarbon receptor (Homo sapiens) (P35869 whole entry, looked up): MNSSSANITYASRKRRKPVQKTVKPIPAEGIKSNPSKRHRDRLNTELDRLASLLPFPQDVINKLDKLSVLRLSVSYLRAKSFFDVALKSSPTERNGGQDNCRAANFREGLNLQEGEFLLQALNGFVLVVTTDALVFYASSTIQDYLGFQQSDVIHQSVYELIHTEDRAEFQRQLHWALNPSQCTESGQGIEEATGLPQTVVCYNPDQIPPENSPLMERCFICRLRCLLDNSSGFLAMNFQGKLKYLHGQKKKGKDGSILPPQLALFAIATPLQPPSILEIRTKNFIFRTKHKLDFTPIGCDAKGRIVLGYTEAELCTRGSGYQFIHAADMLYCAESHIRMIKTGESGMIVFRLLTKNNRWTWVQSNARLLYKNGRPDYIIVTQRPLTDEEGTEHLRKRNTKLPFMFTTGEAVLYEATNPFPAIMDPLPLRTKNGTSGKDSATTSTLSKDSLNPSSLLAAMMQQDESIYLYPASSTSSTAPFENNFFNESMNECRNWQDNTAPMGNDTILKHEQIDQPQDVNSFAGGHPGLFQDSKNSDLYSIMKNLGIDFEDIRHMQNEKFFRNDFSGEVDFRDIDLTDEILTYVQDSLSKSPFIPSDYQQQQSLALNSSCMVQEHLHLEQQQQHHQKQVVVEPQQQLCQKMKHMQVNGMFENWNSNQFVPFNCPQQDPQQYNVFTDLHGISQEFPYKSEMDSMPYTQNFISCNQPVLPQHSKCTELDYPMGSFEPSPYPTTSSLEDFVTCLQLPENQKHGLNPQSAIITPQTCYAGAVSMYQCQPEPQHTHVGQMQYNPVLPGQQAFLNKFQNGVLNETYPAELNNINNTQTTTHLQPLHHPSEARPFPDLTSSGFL
Summary of the method: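 Endogenous factor activity is tracked through cis-promoter reporter units transfected into HepG2 cells. Transcript levels at 24 h are read by fluorescent RT-PCR and capillary electrophoresis, with activity in either direction scored relative to DMSO.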

[3] = ATG_AP_1_CIS: Attagene CIS-FACTORIAL HepG2 Assay for human Activator Protein 1 (AP-1) (AID 2282931); details: HepG2 Attagene cis-factorial AP-1 reporter mRNA; actives raise or lower the signal
Summary of the method: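 We transfected HepG2 cells transiently with a set of cis-regulated reporter transcription units, dosed them for 24 h, and quantified reporter mRNA via RT-PCR and capillary electrophoresis, scoring gain or loss of signal relative to DMSO.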

[4] = ATG_AP_2_CIS: Attagene CIS-FACTORIAL HepG2 Assay for human Activator Protein 2 (AP-2) (AID 2282932); details: HepG2 AP-2 cis-reporter, Attagene transcription factor profiling; AC50: actives raise or lower the signal unless noted; outcome: actives raise or lower the signal unless noted
Summary of the method: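 HepG2 cells transiently transfected with cis-element reporter units and exposed for 24 h. Reporter mRNA measured by RT-PCR, FAM labelling, HpaI digestion and capillary electrophoresis. Changes in either direction fitted relative to DMSO.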

[5] = ATG_BRE_CIS: Attagene CIS-FACTORIAL HepG2 Assay for human Bone Morphogenetic Protein (BMP) Response Element (BRE) (AID 2282933); details: HepG2 BMP response element reporter, Attagene transcription factor profiling; actives raise or lower the signal
Summary of the method: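 HepG2 cells transiently transfected with multiplexed cis-element reporter units were dosed with chemical for 24 h. Reporter mRNA was measured by RT-PCR with fluorescent labelling, HpaI digestion and capillary electrophoresis; bidirectional fitting relative to DMSO.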

[6] = target: Retinoic acid receptor alpha (Homo sapiens) (UniProt P10276); test: ATG_DR5_RAR_CIS: Attagene CIS-FACTORIAL HepG2 Assay for human Retinoic Acid Receptor Alpha (RARE), DR5 submotif (AID 2282934); details: HepG2 Attagene cis-factorial RARE DR5 reporter, mRNA; actives raise or lower the signal
Sequence of Retinoic acid receptor alpha (Homo sapiens) (P10276 whole entry, looked up): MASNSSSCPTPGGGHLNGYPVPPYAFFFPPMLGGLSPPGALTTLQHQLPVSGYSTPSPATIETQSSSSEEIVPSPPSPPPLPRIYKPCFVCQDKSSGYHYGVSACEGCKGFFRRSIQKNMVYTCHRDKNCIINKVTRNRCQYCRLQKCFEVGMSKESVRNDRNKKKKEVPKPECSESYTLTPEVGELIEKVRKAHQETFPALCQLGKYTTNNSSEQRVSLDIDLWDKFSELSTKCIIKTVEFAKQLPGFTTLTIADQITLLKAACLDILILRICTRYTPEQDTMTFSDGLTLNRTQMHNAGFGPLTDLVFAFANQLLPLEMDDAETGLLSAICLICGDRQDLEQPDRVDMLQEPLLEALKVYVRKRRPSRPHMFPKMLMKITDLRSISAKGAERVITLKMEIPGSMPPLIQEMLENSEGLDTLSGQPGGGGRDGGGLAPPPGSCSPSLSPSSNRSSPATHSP
Summary of the method: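 After 24 h of chemical exposure, transiently transfected HepG2 cells were lysed for total RNA; the DR5-regulated reporter transcript was quantified via RT-PCR and capillary electrophoresis, with activity fitted bidirectionally against DMSO.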

[7] = target: Transcription factor E2F1 (Homo sapiens) (UniProt Q01094); test: ATG_E2F_CIS: Attagene CIS-FACTORIAL HepG2 Assay for human E2F Transcription Factor 1 (AID 2282935); details: HepG2 Attagene cis-reporter, E2F reporter RNA transcripts; actives raise or lower the signal
Sequence of Transcription factor E2F1 (Homo sapiens) (Q01094 whole entry, looked up): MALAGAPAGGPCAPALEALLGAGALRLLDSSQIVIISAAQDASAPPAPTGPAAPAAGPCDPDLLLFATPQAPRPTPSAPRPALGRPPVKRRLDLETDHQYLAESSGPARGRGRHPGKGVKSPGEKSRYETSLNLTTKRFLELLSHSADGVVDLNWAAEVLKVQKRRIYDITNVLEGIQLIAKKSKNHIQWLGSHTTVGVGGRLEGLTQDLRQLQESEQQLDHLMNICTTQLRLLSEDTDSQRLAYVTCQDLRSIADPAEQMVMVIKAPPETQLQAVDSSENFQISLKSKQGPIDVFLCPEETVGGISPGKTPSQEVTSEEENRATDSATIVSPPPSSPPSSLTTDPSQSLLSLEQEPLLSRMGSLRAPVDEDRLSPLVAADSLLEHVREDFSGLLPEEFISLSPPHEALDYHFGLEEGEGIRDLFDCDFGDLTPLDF
Summary of the method: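 Endogenous E2F1 activity read through cis-promoter reporter units transfected into HepG2. After 24 h compound treatment, reporter mRNA measured by RT-PCR, HpaI digestion and capillary electrophoresis. Bidirectional fit versus DMSO.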

[8] = ATG_E_Box_CIS: Attagene CIS-FACTORIAL HepG2 Assay for human Enhancer Box (E-box) (AID 2282936); details: HepG2 E-box cis-reporter transcription, actives raise or lower the signal
Summary of the method: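 HepG2 cells transiently transfected with multiplexed cis-element reporter units, dosed 24 h; reporter mRNA quantified by RT-PCR, 6-FAM labelling, HpaI digestion and capillary electrophoresis. E-box (USF1) signal fitted bidirectionally vs DMSO.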

[9] = ATG_M_61_CIS: Attagene CIS-FACTORIAL HepG2 Assay for M61 Transcription Factor (Internal Marker) (AID 2282937); details: HepG2 Attagene CIS-FACTORIAL M61 internal marker reporter; actives raise or lower the signal
Summary of the method: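 Multiplexed reporter mRNA assay, HepG2 human hepatoma cells, 24 h treatment. Signal: FAM-labelled, HpaI-digested RT-PCR fragments by CE. Fit: bidirectional, baseline DMSO.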

[10] = ATG_EGR_CIS: Attagene CIS-FACTORIAL HepG2 Assay for human Early Growth Response 1 (EGR1) (AID 2282938); details: HepG2 Attagene CIS-FACTORIAL EGR reporter mRNA; actives raise or lower the signal
Summary of the method: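 Multiplexed cis-reporter system in human hepatoma HepG2 cells, transiently transfected. Cells are dosed for 24 h; reporter transcripts are amplified, fluorescently tagged and sized by capillary electrophoresis, with DMSO as negative control.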

[11] = ATG_ERE_CIS: Attagene CIS-FACTORIAL HepG2 Assay for Estrogen Response Element (ERE) (AID 2282940); details: HepG2 ERE cis-reporter, Attagene RNA transcript; actives raise or lower the signal
Summary of the method: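 HepG2 cells transiently transfected with cis-promoter-driven multiplexed reporter transcription units report endogenous TF activity. After 24 h compound exposure, reporter mRNA is quantified by RT-PCR with capillary electrophoresis fluorescence; bidirectional fitting versus DMSO baseline.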

[12] = ATG_Ets_CIS: Attagene CIS-FACTORIAL HepG2 Assay for human Erythroblast Transformation Specific (ETS) (AID 2282941); details: HepG2 ETS cis-reporter transcription; AC50: actives raise or lower the signal unless noted; outcome: actives raise or lower the signal unless noted
Summary of the method: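 Steps: transfect HepG2 with multiple reporter units; treat compound 24 h; isolate RNA, DNase-treat, reverse-transcribe; PCR-amplify, label with 6-FAM, digest with HpaI; separate by capillary electrophoresis. Activity fitted both directions versus DMSO.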

[13] = target: Hepatocyte nuclear factor 3-beta (Homo sapiens) (UniProt Q9Y261); test: ATG_FoxA2_CIS: Attagene CIS-FACTORIAL HepG2 Assay for human Forkhead box A2 (FOXA2) (AID 2282942); details: HepG2 cis-reporter transcription factor activity, 24 h; actives raise or lower the signal
Sequence of Hepatocyte nuclear factor 3-beta (Homo sapiens) (Q9Y261 whole entry, looked up): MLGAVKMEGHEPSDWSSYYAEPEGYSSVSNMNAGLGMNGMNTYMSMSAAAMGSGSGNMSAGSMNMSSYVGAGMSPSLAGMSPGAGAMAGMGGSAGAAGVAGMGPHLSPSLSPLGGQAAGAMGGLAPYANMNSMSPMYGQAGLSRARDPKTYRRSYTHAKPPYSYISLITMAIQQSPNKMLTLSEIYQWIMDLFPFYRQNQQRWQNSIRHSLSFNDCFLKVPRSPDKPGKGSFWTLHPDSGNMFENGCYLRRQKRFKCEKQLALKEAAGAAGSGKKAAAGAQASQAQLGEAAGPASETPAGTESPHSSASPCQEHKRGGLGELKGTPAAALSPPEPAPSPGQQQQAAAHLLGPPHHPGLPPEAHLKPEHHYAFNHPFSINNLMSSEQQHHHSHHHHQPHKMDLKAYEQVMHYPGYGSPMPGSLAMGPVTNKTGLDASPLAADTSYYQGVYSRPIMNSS
Summary of the method: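 Multiplexed cis-element reporter assay in transiently transfected HepG2. Twenty-four hours post-dosing, RNA was reverse-transcribed, amplified, FAM-labelled, HpaI-digested and separated by CE. Activity gain or loss relative to DMSO.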

[14] = ATG_FoxO_CIS: Attagene CIS-FACTORIAL HepG2 Assay for human Forkhead box O (FoxO) (AID 2282943); details: HepG2 Attagene cis-reporter, FoxO element, mRNA; actives raise or lower the signal
Summary of the method: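 Transfected HepG2 reporter cells exposed to test chemical for 24 h; reporter RNA measured by reverse transcription, PCR and fluorescent capillary electrophoresis; curves fitted for increases and decreases against DMSO.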

[15] = ATG_GLI_CIS: Attagene CIS-FACTORIAL HepG2 Assay for human Zinc Finger Protein GLI1 (AID 2282945); details: HepG2, Attagene cis-factorial reporter mRNA, GLI element; actives raise or lower the signal
Summary of the method: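 Transiently transfected HepG2 cells report endogenous transcription factor activity via cis-element-driven reporter units. After 24 h compound exposure, reporter mRNA was measured by RT-PCR with capillary electrophoresis; bidirectional fitting against DMSO baseline.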

[16] = target: Bile acid receptor (Homo sapiens) (UniProt Q96RI1); test: ATG_IR1_CIS: Attagene CIS-FACTORIAL HepG2 Assay for human Nuclear Receptor Subfamily 1 Group H Member 4 (NR1H4), IR1 submotif (AID 2282946); details: IR1 reporter transcription, actives raise or lower the signal
Sequence of Bile acid receptor (Homo sapiens) (Q96RI1 whole entry, looked up): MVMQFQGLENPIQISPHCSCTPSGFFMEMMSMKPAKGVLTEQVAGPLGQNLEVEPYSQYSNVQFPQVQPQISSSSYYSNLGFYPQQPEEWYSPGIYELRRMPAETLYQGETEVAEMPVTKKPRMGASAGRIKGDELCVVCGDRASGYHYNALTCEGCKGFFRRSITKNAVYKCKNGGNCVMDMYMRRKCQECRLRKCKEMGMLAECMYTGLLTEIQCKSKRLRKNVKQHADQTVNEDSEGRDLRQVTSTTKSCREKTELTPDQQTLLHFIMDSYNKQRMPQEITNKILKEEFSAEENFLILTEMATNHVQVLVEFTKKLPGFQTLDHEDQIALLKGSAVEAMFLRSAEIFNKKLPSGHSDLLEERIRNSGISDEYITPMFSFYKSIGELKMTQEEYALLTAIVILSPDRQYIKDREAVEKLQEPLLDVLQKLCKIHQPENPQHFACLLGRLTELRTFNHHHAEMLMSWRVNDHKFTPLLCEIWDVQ
Summary of the method: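 HepG2 cells transiently transfected with multiple cis-promoter-driven reporter units to measure endogenous transcription factor activity; 24 h exposure. Reporter mRNA read by RT-PCR, FAM labelling, HpaI digestion and capillary electrophoresis. Bidirectional fit versus DMSO.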

[17] = ATG_ISRE_CIS: Attagene CIS-FACTORIAL HepG2 Assay for human Interferon Regulatory Factor 1 (IRF1) binding to an Interferon-Stimulated Response Element (ISRE) (AID 2282948); details: HepG2 ISRE cis-reporter (Attagene), mRNA transcription readout; actives raise or lower the signal
Summary of the method: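 Transfected HepG2 (multiple reporter transcription units, cis elements) dosed 24 h. RNA → oligo(dT) RT → PCR → 6-FAM primer extension → HpaI → CE. DMSO = negative control/baseline.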

[18] = ATG_GATA_CIS: Attagene CIS-FACTORIAL HepG2 Assay for human GATA Binding Protein (AID 2282944); details: HepG2 GATA cis-element reporter, Attagene multiplex mRNA; actives raise or lower the signal
Summary of the method: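 HepG2 cells transiently transfected with multiplexed cis-element reporter units reflecting endogenous transcription factor activity; reporter mRNA measured after 24 h dosing by RT-PCR, 6-FAM labeling, HpaI digestion and capillary electrophoresis. Bidirectional fitting versus DMSO baseline.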

[19] = ATG_GRE_CIS: Attagene CIS-FACTORIAL HepG2 Assay for human Glucocorticoid Response Elements (GRE) (AID 2282947); details: HepG2 GRE cis-reporter, Attagene multiplex mRNA; AC50: actives raise or lower the signal unless noted; outcome: actives raise or lower the signal unless noted
Summary of the method: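 Transiently transfected HepG2 cells carrying GRE cis-reporter units (endogenous TF activity) dosed 24 h; reporter mRNA quantified by RT-PCR, 6-FAM labelling, HpaI digestion and capillary electrophoresis. Bidirectional fit versus DMSO baseline.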

[20] = ATG_M_19_CIS: Attagene CIS-FACTORIAL HepG2 Assay for M19 Transcription Factor (Internal Marker) (AID 2282939); details: HepG2 Attagene CIS-FACTORIAL M19 internal marker reporter; actives raise or lower the signal
Summary of the method: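 HepG2 cells transiently transfected with cis-regulated multiple reporter transcription units were dosed for 24 h; reporter mRNA was quantified by RT-PCR, 6-FAM primer-extension labelling, HpaI digestion and capillary electrophoresis, with bidirectional fitting against DMSO baseline.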

## CCC(=O)C=Cc1ccc(OC)cc1
[1]
  AC50: 68.2 µM (active)
[2]
  outcome: inactive
[3]
  outcome: inactive
[4]
  outcome: inactive
[5]
  outcome: inactive
[6]
  outcome: inactive
[7]
  outcome: inactive
[8]
  outcome: inactive
[9]
  outcome: inactive
[10]
  AC50: 100 µM (active)
[11]
  outcome: inactive
[12]
  outcome: inactive
[13]
  outcome: inactive
[14]
  outcome: inactive
[15]
  outcome: inactive
[16]
  outcome: inactive
[17]
  AC50: 100 µM (active)

## O=C(OC(=O)C(F)(F)C(F)(F)F)C(F)(F)C(F)(F)F
[1]
  outcome: inactive
[2]
  outcome: inactive
[3]
  outcome: inactive
[4]
  outcome: inactive
[5]
  outcome: inactive
[6]
  outcome: inactive
[7]
  outcome: inactive
[8]
  outcome: inactive
[9]
  outcome: inactive
[10]
  outcome: inactive
[11]
  outcome: inactive
[12]
  outcome: inactive
[13]
  outcome: inactive
[14]
  outcome: inactive
[18]
  outcome: inactive
[15]
  outcome: inactive
[16]
  outcome: inactive
[19]
  outcome: inactive
[17]
  outcome: inactive

## FC(F)(F)C(F)(F)C(F)(F)C(F)(F)I
[1]
  outcome: inactive
[2]
  outcome: inactive
[3]
  outcome: inactive
[4]
  outcome: inactive
[5]
  outcome: inactive
[6]
  outcome: inactive
[7]
  outcome: inactive
[8]
  outcome: inactive
[9]
  outcome: inactive
[10]
  outcome: inactive
[11]
  outcome: inactive
[12]
  outcome: inactive
[13]
  outcome: inactive
[14]
  outcome: inactive
[15]
  outcome: inactive
[16]
  outcome: inactive
[19]
  outcome: inactive
[17]
  outcome: inactive

## O=C(F)C(F)(F)C(F)(F)C(F)(F)C(=O)F
[1]
  outcome: inactive
[2]
  outcome: inactive
[3]
  outcome: inactive
[4]
  outcome: inactive
[5]
  outcome: inactive
[6]
  outcome: inactive
[8]
  outcome: inactive
[9]
  outcome: inactive
[10]
  outcome: inactive
[11]
  outcome: inactive
[12]
  outcome: inactive
[13]
  outcome: inactive
[14]
  outcome: inactive
[18]
  outcome: inactive
[15]
  outcome: inactive
[16]
  outcome: inactive
[19]
  outcome: inactive
[17]
  outcome: inactive

## O=C(F)C(F)(F)C(F)(F)C(F)(F)C(F)F
[1]
  outcome: inactive
[2]
  outcome: inactive
[3]
  outcome: inactive
[4]
  outcome: inactive
[5]
  outcome: inactive
[6]
  outcome: inactive
[8]
  outcome: inactive
[9]
  outcome: inactive
[10]
  outcome: inactive
[20]
  outcome: inactive
[11]
  outcome: inactive
[12]
  outcome: inactive
[13]
  outcome: inactive
[14]
  outcome: inactive
[18]
  outcome: inactive
[15]
  outcome: inactive
[16]
  outcome: inactive
[17]
  outcome: inactive

## c1ccc2c(c1)CCC2
[1]
  outcome: inactive
[2]
  outcome: inactive
[3]
  outcome: inactive
[4]
  outcome: inactive
[6]
  outcome: inactive
[8]
  outcome: inactive
[9]
  outcome: inactive
[10]
  outcome: inactive
[20]
  outcome: inactive
[11]
  outcome: inactive
[12]
  outcome: inactive
[13]
  outcome: inactive
[14]
  outcome: inactive
[18]
  outcome: inactive
[15]
  outcome: inactive
[16]
  outcome: inactive
[19]
  outcome: inactive
[17]
  outcome: inactive

## CCCCCCCCCCCCCC[n+]1ccccc1
[1]
  outcome: inactive
[2]
  outcome: inactive
[3]
  AC50: 0.252 µM (active)
[4]
  AC50: 19.8 µM (active)
[6]
  outcome: inactive
[7]
  outcome: inactive
[8]
  outcome: inactive
[9]
  outcome: inactive
[10]
  AC50: 2.52 µM (active)
[20]
  outcome: inactive
[11]
  outcome: inactive
[12]
  outcome: inactive
[14]
  outcome: inactive
[18]
  outcome: inactive
[15]
  outcome: inactive
[16]
  outcome: inactive
[19]
  outcome: inactive
[17]
  outcome: inactive

## CC(C)(C)C1CCCCC1O (centres undefined)
[1]
  outcome: inactive
[2]
  outcome: inactive
[3]
  outcome: inactive
[4]
  outcome: inactive
[6]
  outcome: inactive
[7]
  outcome: inactive
[8]
  outcome: inactive
[9]
  outcome: inactive
[10]
  outcome: inactive
[20]
  outcome: inactive
[11]
  outcome: inactive
[12]
  outcome: inactive
[13]
  outcome: inactive
[14]
  outcome: inactive
[18]
  outcome: inactive
[15]
  outcome: inactive
[16]
  outcome: inactive
[17]
  outcome: inactive

From PubChem BioAssay (EPA / NIEHS)
